High-throughput results from PubChem BioAssay.
KCNH2 3.1 inh: KCNH2 3.1 (human) potassium channel inhibition | U2OS KCNH2 3.1, thallium flux FluxOr; hits give low values | AID 720553 | activity change, % (tested at about 1.8 µM) | hit rate 0.95% among 340,000;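 active = maximum activity change below -70%; inconclusive = maximum activity change from -70% to -50%; inactive = maximum activity change above -50%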;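 also: thallium influx rate constant from kinetic fluorescence after stimulation buffer; % is scaled to controls: 0 for no effect and ±100 for the full control effect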
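Virally transduced U2OS (3.1 isoform, 4 h infection in dark at RT) → overnight 37 C → FluxOr + Red40 in HBSS/HEPES, 45 min → stimulation buffer, 2 min kinetic read → rate constant vs DMSO controls.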
VDR inh: inhibitors of human vitamin D receptor; P11473; VDR-SRC2-3 peptide fluorescence polarization, 2 h; Potency, µM, without a hit: max response, negative = inhibition, hits mostly inhibitors; hit rate 0.93% among 400,000; also: potency is read from the fitted curve at half-maximal effect; % is scaled to controls: 0 for no effect and ±100 for the full control effect
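VDR–SRC2-3 interaction, FP format. Cmpds 23 nl via pintool, brief spin, 2 h ambient incubation.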
hERG WT inh: inhibitors of human wildtype KCNH2 potassium channel | Q12809 | U2OS, BacMam KCNH2, thallium flux FluxOr; hits give low values | activity change, % at 1.84 µM | hit rate 0.37% among 340,000 | AID 720551;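 active = maximum activity change below -70%; inconclusive = maximum activity change between -70% and -50%; inactive = maximum activity change above -50%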; also: % is scaled to controls: 0 for no effect and ±100 for the full control effect
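U2OS cells were transduced with wild-type KCNH2 virus (2.03 x 10^8 / mL) for 4 h at room temperature, then cultured overnight at 37 C. Thallium flux was read with FluxOr dye. Rate constants were normalized to DMSO controls.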
PLK1 PBD block: inhibitors of human PLK1 polo-box domain binding. P53350. Plk1 PBD binding of FITC phosphopeptide, fluorescence polarization. Potency, µM, inactives show max response, negative = inhibition, actives largely listed as inhibitors. hit rate 2.8% among 360,000. AID 720504; also: potency is read from the fitted curve at half-maximal effect; series mostly up to about 57 µM; % is scaled to controls: 0 for no effect and ±100 for the full control effect; nearly all actives have a fitted effect of over 65% in size
CBFb-RUNX1 inh: blocks binding between human CBF-beta and RUNX1 | Q01196+Q13951 | AlphaScreen CBFb-His/RUNX1-biotin binding, biochemical | Potency, µM (series often up to 59.8 µM), for inactives: at the top dose activity, negative = inhibition, usual class: inhibitors | 230,000 tested, under 10 active; also: % of control where 0% means no effect
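Read-out: AlphaScreen. Format: His-CBF-beta with biotinylated RUNX1 (30 nM each) preincubated 20 min, compound 15 min, Ni-chelate plus streptavidin beads 90 min; room temperature throughout.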
MBNL1 CUG block: MBNL1-poly(CUG) RNA binding inhibition | TR-FRET MBNL1-His/biotin-(CUG)12 binding, 665/545 ratio | Potency, µM (series often up to 57.5 µM), for inactives: top-dose activity change, negative = inhibition, most hits filed as inhibitors | hit rate 0.036% among 280,000; active = well fitted inhibition curve with a large enough effect in the signal ratio, with a control signal flat, not every such curve was filed as active; inconclusive = small, poorly fitted or top-dose-only effect, or effect the other way, or a change in a side signal; inactive = no such curve, though single readings can be large or run the other way; the % refers to the signal ratio; also: potency is read from the fitted curve at half-maximal effect; % is scaled to controls: 0 for no effect and ±100 for the full control effect
Target sequence (Q9NR56 whole entry, looked up): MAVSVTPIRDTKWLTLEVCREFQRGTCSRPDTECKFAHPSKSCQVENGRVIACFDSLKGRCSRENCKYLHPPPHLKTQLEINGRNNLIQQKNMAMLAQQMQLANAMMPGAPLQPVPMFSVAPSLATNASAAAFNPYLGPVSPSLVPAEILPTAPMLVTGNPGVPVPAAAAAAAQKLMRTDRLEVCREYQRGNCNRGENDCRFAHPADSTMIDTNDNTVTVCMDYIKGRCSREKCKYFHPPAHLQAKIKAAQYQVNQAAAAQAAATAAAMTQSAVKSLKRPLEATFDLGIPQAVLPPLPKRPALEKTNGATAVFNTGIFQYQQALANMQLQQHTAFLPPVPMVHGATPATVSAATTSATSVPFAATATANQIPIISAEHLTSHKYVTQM
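MBNL1-His + Biotin-(CUG)12, cpd titration 92 nM–58 uM; Tb anti-His Ab 0.055 ng/ul, SA-XL665 5 nM (final); 60 min RT; ratiometric 665/545 nm, Ex 340 nm; normalized to buffer and full-complex controls.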
Numbers without * were called inactive; u = inconclusive; x = no result shown; ! = a repeat was not active. Rows were chosen to be rich in hits. Some 3.8% of all compounds tested hit in one or more screens of this group. Unless noted, calls follow the shape of the dose curve; as a rule, active = well fitted curve in the direction sought with a large enough effect; inconclusive = small, poorly fitted or top-dose-only effect, or another doubt; inactive = no such curve, though single readings can be large; an effect the other way counts as inactive or inconclusive.

SMILES	KCNH2 3.1 inh	VDR inh	hERG WT inh	PLK1 PBD block	CBFb-RUNX1 inh	MBNL1 CUG block
Fc1cc2[nH]c(=S)[nH]c2cc1Cl	-10.0	-8.2%	-1.6	0.0%	-5.1%	x
O=C(NCCc1ccccc1Cl)C1CCN(c2nc3ccccc3nc2C(F)(F)F)CC1	x	12.0%	x	x	x	x
O=C(CNC(=O)c1cccs1)N/N=C/c1c[nH]c2ccccc12	-10.1	-2.3%	x	18.9µM*	-8.2%	-17.2%
C=CCC[C@@H](Cc1ccc(F)cc1)C(=O)OC[C@@H](NC(=O)[C@@H](CC=C)CC(=O)N[C@@H](CO)Cc1ccccc1)C(C)(C)C	x	-7.2%	x	-9.4%	x	x
Cc1ccc(C)c(NC(=O)CCN2CC(C)CC(C)C2)c1 (stereo unspecified)	-73.4*	-18.1%	-1.6	-8.7%	x	5.4%
CC(C)(C)NC(=O)CSc1ncnc2c1nnn2Cc1ccccc1Cl	33.1	u	-6.3	26.7µM*	-3.1%	-3.1%
O=C(NCCCn1ccnc1)/C(=C\c1ccc(Br)cc1)NC(=O)c1ccccc1F	-110.7*	-17.1%	-129.1*	-5.1%	x	17.6%
CCc1cccc(NC(=O)CCc2c(C)nc3c(c2C)c(=O)n(C)c(=O)n3C)c1	x	-3.1%	x	x	x	x
N#CC1=C2Nc3ccccc3N2C(=O)NC1(c1ccccc1)C(F)(F)F (stereo unspecified)	-11.6	-24.4%	-5.2	23.8µM*	-0.4%	-2.8%
O=C(N/N=C1/CC2C=CCC12)c1ccco1 (stereo unspecified)	5.5	u	2.9	29.9µM*	-12.1%	x
O=C(OC(C(=O)Nc1ccc(Cl)cc1C(F)(F)F)c1ccccc1)c1c(Cl)cccc1Cl (stereo unspecified)	-13.1	u	-2.6	29.9µM*	u	x
O=C(O)c1ccc(N/N=C/c2ccncc2)cc1	-13.1	1.5%	2.4	3.6%	x	u
C[C@H](CO)N1C[C@H](C)[C@@H](CN(C)C(=O)Nc2ccc3c(c2)OCO3)Oc2ccc(NC(=O)Nc3ccc(C(F)(F)F)cc3)cc2C1=O	5.0	-12.7%	-2.3	-11.5%	x	x
Oc1ccccc1N1CCN(c2nnnn2-c2ccccc2)CC1	5.5	u	-2.7	29.9µM*	3.8%	-5.1%
COc1cc2c(cc1OC)C(C)N(CCc1ccc(Cl)cc1)CC2 (stereo unspecified)	-84.4*	0.8%	-12.0	-8.2%	x	x
CCC(C)NC(=O)C1CCC(CNS(=O)(=O)c2ccc3c(c2)N(C(C)=O)CCO3)CC1 (stereo unspecified)	-4.7	-29.8%	5.9	26.7µM*	x	-0.7%
CCC(CC)C(=O)NCc1ccc2c(c1)cc(C)n2C	11.0	7.9%	4.5	-17.4%	4.6%	-3.1%
CCN(CC)CCCNc1ccc2ncn3c4ccc(O)cc4c(=O)c1c23	19.1	u	3.1	10.6µM*	x	x
COc1ccccc1OCCn1c(COc2cc(C)ccc2C)nc2ccccc21	x	2.5%	x	x	x	x
COc1cccc(C(=O)Nc2cccc(-c3cn4c(C)csc4n3)c2)c1OC	x	-5.6%	x	x	x	x
CCOC(=O)c1cc2c(=O)n3ccccc3nc2n(CC2CCCO2)c1=NC(=O)c1cccc(C(F)(F)F)c1 (stereo unspecified)	x	-20.4%	x	x	x	x
COc1cccc(C(=O)C2CCCN(Cc3cccn3-c3ccccn3)C2)c1 (stereo unspecified)	-100.5*	10.6%	u	-9.3%	2.9%	0.2%
O=C(C1CC1)N(Cc1nc2ccccc2c(=O)[nH]1)Cc1cccs1	3.1	u	-14.4	15µM*	8.0%	-6.4%
Clc1cccc(-c2cc3nc4c(c(NCc5ccco5)n3n2)CCCC4)c1	-100.9*	9.3%	-20.8	3.0%	-6.3%	-2.8%
O=C(CN1CCN(Cc2ccc3c(c2)OCO3)CC1)Nc1ccc(F)cc1	-84.1*	8.6%	-14.5	-3.5%	0.0%	-17.7%
SMILES	KCNH2 3.1 inh	VDR inh	hERG WT inh	PLK1 PBD block	CBFb-RUNX1 inh	MBNL1 CUG block
Cc1nnc(N(Cc2ccco2)C(=O)c2cccc(C#N)c2)s1	-13.9	2.1%	-0.8	29.9µM*	16.0%	-7.0%
OCCC1CN(Cc2cccn2-c2nccs2)CCN1Cc1ccc(F)c(F)c1 (stereo unspecified)	-84.6*	2.3%	-46.6	4.2%	9.0%	-4.6%
CC1(C)SCC(C(=O)O)NC1=O (stereo unspecified)	3.2	-10.4%	-1.2	21.2µM*	-0.1%	u
CCOC(=O)c1c(NC(=O)c2c(C(=O)O)cccc2[N+](=O)[O-])sc2c1CCCC2	1.4	u	-11.8	11.9µM*	x	16.4%
CCOC(=O)C1Nc2ccc(C)cc2C2C=CCC12 (stereo unspecified)	-5.5	-24.8%	-2.9	-29.2%	x	x
O=C(NCC(=O)N1CCCCCC1)c1ccc(Cl)cc1	20.5	u	-8.6	6.7µM*	x	-0.8%
CN(C)/C=N/c1nc2nccc(-c3ccc(Cl)cc3)n2n1	9.9	-6.5%	1.6	2.4%	7.3%	u
CCOCc1[nH]c(=S)[nH]c(=O)c1Cc1ccc(OCC(C)C)cc1	-23.6	8.1%	-5.3	23.8µM*	1.1%	0.5%
Cc1ccc(S(=O)(=O)NCCc2nnc3ccc(SCC(=O)Nc4ccc(F)cc4F)nn23)cc1	x	10.6%	x	x	x	x
CN(C)CC1CCCCC1OC(=O)c1ccc(Cl)cc1 (stereo unspecified)	9.4	-7.8%	0.8	-8.4%	-7.0%	-4.9%
COc1cc2nc(C3CCC3)n(NC(=O)C3CCC3)c(=O)c2cc1OC	1.2	-12.6%	-17.9	23.8µM*	-4.7%	-6.8%
Cc1nn2c(=O)cc(COC(=O)c3ccccc3NC(=O)c3ccccc3C)nc2s1	x	2.9%	x	x	x	x
CCCOc1cccc(C2c3c(oc4ccc(F)cc4c3=O)C(=O)N2c2nc(C)c(C(C)=O)s2)c1 (stereo unspecified)	x	14.6%	x	x	x	x
CSc1ccc(C(=S)N2CCN(C(c3ccccc3)c3ccccc3)CC2)cc1	-13.4	u	-5.3	13.4µM*	2.2%	0.2%
O=C(O)COc1ccc(C(=O)c2cccs2)c(Cl)c1Cl	x	-18.3%	x	x	-13.7%	x
Cc1c(S(=O)(=O)NCCc2ccccc2)c(=O)n(C)c(=O)n1C	-4.6	-11.3%	-99.5*	-3.2%	2.9%	-12.0%
O=C(Nc1cccc(F)c1)N1CCC(n2c(=O)[nH]c3ccccc32)CC1	-193.2*	-2.8%	-228.4*	-6.3%	4.9%	-7.8%
Cc1c2oc3c(C)ccc(C(=O)N[C@@H]4C(=O)N[C@H](C(C)C)C(=O)N5CCC[C@H]5C(=O)N(C)CC(=O)N(C)[C@@H](C(C)C)C(=O)O[C@@H]4C)c3nc-2c(C(=O)N[C@@H]2C(=O)N[C@H](C(C)C)C(=O)N3CCC[C@H]3C(=O)N(C)CC(=O)N(C)[C@@H](C(C)C)C(=O)O[C@@H]2C)c(N)c1=O	x	44.7µM*!	x	x	-5.3%	x
COc1ccc(NC(=O)C2=C(C)Nc3nc(SCc4ccccc4C)nn3C2c2cc(OC)c(O)c(OC)c2)cc1 (stereo unspecified)	x	3.2%	x	x	x	x
CCOC(=O)c1c(NC(=O)c2cccs2)sc(C(=O)N(C)C)c1C	-7.3	u	5.8	23.8µM*	0.5%	-3.2%
S=C(SSC(=S)N1CCOCC1)N1CCOCC1	x	x	x	1.5µM*	x	x
